From paper PMC8384837, “Expanding the binding specificity for RNA recognition by a PUF domain” come the findings set out here.

Positions count from the first letter of the chain named.

Holding throughout (assay): yeast three-hybrid, YBZ-1, SC-Leu-His + 0.5 mM 3-AT, 4 days
Conditions in all cases: tags: N-Gal4 AD-HA kept; label: inside an RPR1-promoter hybrid RNA with tandem MS2 sites; ssRNA

The target in one assay is T1, PUM1 PUF domain R6-YWV (Homo sapiens, UniProt Q14671 828-1176, N1043Y;Y1044W;Q1047V).
T1 sequence: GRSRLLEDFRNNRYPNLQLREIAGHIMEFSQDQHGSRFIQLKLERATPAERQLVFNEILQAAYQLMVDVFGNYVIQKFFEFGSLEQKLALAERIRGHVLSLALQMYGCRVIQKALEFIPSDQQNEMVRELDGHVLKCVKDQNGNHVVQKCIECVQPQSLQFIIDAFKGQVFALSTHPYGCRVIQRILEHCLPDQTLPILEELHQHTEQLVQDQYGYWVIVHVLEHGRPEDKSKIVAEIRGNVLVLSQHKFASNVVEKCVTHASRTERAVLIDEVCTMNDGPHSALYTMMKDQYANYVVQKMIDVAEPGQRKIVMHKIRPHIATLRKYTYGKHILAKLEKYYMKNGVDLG
In a few lines: (§1)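 Sequencing with Illumina followed PCR amplification of the repeat regions from transformants grown four days on SC-Leu (input) or SC-Leu-His + 0.5 mM 3-AT (selection). The transformants were strain YBZ-1 with a LexA–MS2 coat fusion and a HIS3 reporter, carrying Pumilio-1 PUF domain libraries and matching RNA elements. The interaction score is the log change in variant frequency from input to selection, computed in log2 with a pseudocount of 1 for absent variants.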

In the next assay the target is T2, PUM1 PUF domain R6-SWA (Homo sapiens, UniProt Q14671 828-1176, N1043S;Y1044W;Q1047A).
T2 sequence: T1 sequence with Y216S, V220A
In a few lines:
as §1

The next assay deals with PUM1 PUF domain R3-GHP (Homo sapiens, UniProt Q14671 828-1176, C935G;R936H;Q939P). In a few lines:
as §1

The target in a further assay is PUM1 PUF domain R7-RIL (Homo sapiens, UniProt Q14671 828-1176, S1079R;N1080I;E1083L). Summed up:
as §1

The next assay concerns the target PUM1 PUF domain R5-RMP (Homo sapiens, UniProt Q14671 828-1176, C1007R;R1008M;Q1011P). In a few lines: as §1
In another assay the target is PUM1 PUF domain R8-AYK (Homo sapiens, UniProt Q14671 828-1176, N1122A;Q1126K). In a few lines: as §1
A further assay addresses PUM1 PUF domain R2-NRG (Homo sapiens, UniProt Q14671 828-1176, Y900R;Q903G). Summed up:
as §1

The target of another assay is PUM1 PUF domain R8-RFL (Homo sapiens, UniProt Q14671 828-1176, N1122R;Y1123F;Q1126L). In a few lines:
as §1

A further assay addresses PUM1 PUF domain R3-WCG (Homo sapiens, UniProt Q14671 828-1176, C935W;R936C;Q939G). In a few lines:
as §1

The target of the next assay is PUM1 PUF domain R2-GWG (Homo sapiens, UniProt Q14671 828-1176, N899G;Y900W;Q903G). In a few lines:
as §1

As to “GGCUAGAACUAGUGGAUCCCCCGGCGCCCGGCGGCUCGAGCCCGGGUAAGUGAAAAUAGUCUGCAUGCCGCCGGGCGCCAUGCCUGCAGGUCGACUCUAGAAAACAUG”, the binding signal was 4.97 log2 enrichment (interaction score) with PUM1 PUF domain R6-YWV and 3.21 log2 enrichment (interaction score) with PUM1 PUF domain R6-SWA.

On to “GGCUAGAACUAGUGGAUCCCCCGGCGCCCGGCGGCUCGAGCCCGGGUAAGUGUAAUUAGUCUGCAUGCCGCCGGGCGCCAUGCCUGCAGGUCGACUCUAGAAAACAUG”, for which the binding signal in the assay with PUM1 PUF domain R3-GHP is 4.31 log2 enrichment (interaction score).

With “GGCUAGAACUAGUGGAUCCCCCGGCGCCCGGCGGCUCGAGCCCGGGUAAGUUUAAAUAGUCUGCAUGCCGCCGGGCGCCAUGCCUGCAGGUCGACUCUAGAAAACAUG”, in the assay with PUM1 PUF domain R7-RIL, the binding signal is 2.38 log2 enrichment (interaction score).

In the case of “GGCUAGAACUAGUGGAUCCCCCGGCGCCCGGCGGCUCGAGCCCGGGUAAGUGUAAAUAGUCUGCAUGCCGCCGGGCGCCAUGCCUGCAGGUCGACUCUAGAAAACAUG”, the binding signal with PUM1 PUF domain R5-RMP is 0.45 log2 enrichment (interaction score); with PUM1 PUF domain R8-AYK it was 2.5 log2 enrichment (interaction score); in the assay with PUM1 PUF domain R6-SWA, 1.55 log2 enrichment (interaction score); with PUM1 PUF domain R2-NRG, 2.44 log2 enrichment (interaction score); with PUM1 PUF domain R8-RFL, 4.7 log2 enrichment (interaction score).

On to “GGCUAGAACUAGUGGAUCCCCCGGCGCCCGGCGGCUCGAGCCCGGGUAAGUGUCAAUAGUCUGCAUGCCGCCGGGCGCCAUGCCUGCAGGUCGACUCUAGAAAACAUG”, for which the binding signal in the assay with PUM1 PUF domain R5-RMP is 4.09 log2 enrichment (interaction score).

Take “GGCUAGAACUAGUGGAUCCCCCGGCGCCCGGCGGCUCGAGCCCGGGUAAGCGUAAAUAGUCUGCAUGCCGCCGGGCGCCAUGCCUGCAGGUCGACUCUAGAAAACAUG”: the values for the binding signal with PUM1 PUF domain R8-AYK and with PUM1 PUF domain R8-RFL were 4.11 log2 enrichment (interaction score) and 5.36 log2 enrichment (interaction score), respectively.

As to “GGCUAGAACUAGUGGAUCCCCCGGCGCCCGGCGGCUCGAGCCCGGGUAAGUGUAAGUAGUCUGCAUGCCGCCGGGCGCCAUGCCUGCAGGUCGACUCUAGAAAACAUG”, the binding signal with PUM1 PUF domain R3-GHP is 4.47 log2 enrichment (interaction score); with PUM1 PUF domain R3-WCG, 4.13 log2 enrichment (interaction score).

“GGCUAGAACUAGUGGAUCCCCCGGCGCCCGGCGGCUCGAGCCCGGGUAAGUGUAAAGAGUCUGCAUGCCGCCGGGCGCCAUGCCUGCAGGUCGACUCUAGAAAACAUG”: the binding signal with PUM1 PUF domain R2-GWG is 2.13 log2 enrichment (interaction score).

On to “GGCUAGAACUAGUGGAUCCCCCGGCGCCCGGCGGCUCGAGCCCGGGUAAGUGUAAAAAGUCUGCAUGCCGCCGGGCGCCAUGCCUGCAGGUCGACUCUAGAAAACAUG”, for which the binding signal was 3.32 log2 enrichment (interaction score) with PUM1 PUF domain R2-GWG and 2.91 log2 enrichment (interaction score) in the assay with PUM1 PUF domain R2-NRG.
